Measurements: the supplement of paper PMC4954754
± gives the uncertainty stated by the source.

tested on: HEK293T-Rex ERSE-FLuc; assay: ERSE-FLuc reporter activation, triplicate confirmation, relative to 500 nM thapsigargin (% of thapsigargin); higher = stronger ATF6/ERSE reporter activation; conditions: 6.8 µM; 18 h; screen: confirmation
Description: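 HEK293T-Rex cells stably expressing the ERSE-firefly luciferase (BiP promoter, ATF6-preferring) or XBP1-splicing Renilla luciferase (IRE1/XBP1s) reporter, 1536-well plates, compound at 6.8 µM for 18 hr at 37 °C; luminescence read […] and expressed as % activation = 100*(compound - median DMSO)/(median 500 nM thapsigargin - median DMSO). Primary screen was single-pass; confirmation screen in triplicate (mean ± SD).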

Compound	ERSE-FLuc reporter activation
COc1ccccc1/C=C/C(=O)Nc1ccc(Cl)cn1	27.9 ± 6.6
OCCNc1nc(Nc2ccc(Br)cc2)nc2ccccc12	54.2 ± 16
Cc1ccc(O)c(NC(=O)c2cc(-c3ccc(F)cc3)on2)c1	31.9 ± 8.4
c1ccc2cc(-c3cnnc(N4CCOCC4)n3)ccc2c1	29 ± 8.7
CN(C)c1ccc(/C=C(/C#N)C(=O)Nc2ccc(O)cc2)cc1	33.3 ± 5
COc1cccc(C(=O)Nc2sc3c(c2C#N)CC(C)CC3)c1 (stereo not drawn)	28 ± 5.5
N#Cc1ccc(-c2cccs2)nc1SCc1ccccn1	25.2 ± 6.2
O=C(NC1CCCC1)c1cc(-c2cccs2)on1	25.7 ± 2.1
COc1ccccc1-c1cnnc(N/N=C/c2c[nH]c3ccccc23)n1	37.9 ± 9.7
O=C(Nc1ccc2c(c1)OCCO2)C(=O)Nc1ccccc1Cl	27 ± 5.6
CCOc1cc(/C=C2/NC(=O)N(Cc3ccc(F)cc3)C2=O)ccc1O	32.8 ± 5.4
O=C(CCc1ccccc1)Nc1ccc(Cl)cn1	27.8 ± 4.6
COc1ccc(/C(C)=N/OC/C(O)=C(\C#N)c2nc3ccccc3[nH]2)cc1OC	31.3 ± 11
CCCCCCOc1ccc(/C(C)=N/NC2=NCCN2)cc1[N+](=O)[O-]	31.3 ± 2.8
COc1ccc2c(Cl)c(C(=O)Nc3ccccc3C(N)=O)sc2c1	31.6 ± 1.1
Nc1ccc2nc(-c3ccccn3)[nH]c2c1	26.8 ± 9.3
Oc1ccc(-c2cn3ccccc3n2)cc1O	40 ± 5.6
CC(C)CNC(=O)c1cc(-c2ccc(F)cc2)no1	26.6 ± 1.6
COc1ccc(-c2csc(N(CC3CCCO3)C(=O)CCl)n2)cc1 (stereo not drawn)	25.3 ± 4.3
CCc1ccc(NC(=O)/C=C/c2ccco2)cc1	29.1 ± 4
O=C(/C=C/c1ccco1)Nc1ccc(Br)cc1Cl	25.5 ± 1.6
Oc1ccc(/C=N/Nc2cccc3cccnc23)cc1O	33.1 ± 4.8
O=C1NC(=Nc2ccc(F)cc2)S/C1=C\c1ccc(O)c(O)c1	32.4 ± 2.3
